Rows were chosen to be rich in hits. Some 21% of all compounds tested hit in one or more screens of this group.
Gal4-VP16 FLuc – counter-screen for ROR gamma inhibitors: Gal4-VP16 reporter; Drosophila S2 Gal4-VP16 UAS-luciferase, luminescence, 20 h; Potency, µM (top dose mostly 53.6 µM), for the others: at the highest dose activity, negative = inhibition, most hits filed as inhibitors; hit rate 3.5% among 310,000;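 note: Gal4-VP16 expression switched on by copper sulfate through the metallothionein promoter; potency is the fitted concentration of half-maximal effect; nearly all actives have a fitted effect of over 50% in size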
DT40 TDP1 no CPT – qHTS for Inhibitors of human tyrosyl-DNA phosphodiesterase 1 (TDP1): qHTS in cells in absence of CPT. DT40 Tdp1-/- hTDP1 cells, no CPT, ATP luminescence, 48 h. Potency, µM (highest dose often 46.2 µM), without a hit: top-dose activity change, negative = growth inhibition, hits mostly inhibitors. hit rate 15% among 420,000. AID 686978, 2013; note: potency is the fitted concentration of half-maximal effect; nearly all actives have a fitted effect of over 55% in size
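Chicken DT40 Tdp1-/- cells stably complemented with human TDP1 were seeded at 400 cells/well with DMSO in place of 20 nM camptothecin. After compound pinning, cells grew at least 48 hr at 37 °C; viability read by CellTiter-Glo luminescence.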
TDP1 cell CPT – DT40-hTDP1 cell growth loss with CPT | chicken DT40 Tdp1-/-;hTDP1 cells + 20 nM CPT, ATP luminescence, 48 h | Potency, µM (top dose mostly 46.2 µM), inactives show top-dose activity change, negative = growth inhibition, most hits filed as inhibitors | hit rate 12% among 420,000; note: potency is the fitted concentration of half-maximal effect; nearly all actives have a fitted effect of over 55% in size
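Chicken DT40 Tdp1-/- cells complemented with human TDP1, 400 cells/well, exposed to compounds plus 20 nM camptothecin for at least 48 h at 37 C; viability read as ATP content by CellTiter-Glo luminescence.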
RORgamma inh – ROR gamma (mouse) transcription inhibition; P51450; Drosophila S2 Gal4-RORgamma UAS-luciferase reporter, 20 h; Potency, µM (doses to about 53.6 µM), for the others: at the top dose activity change, negative = inhibition, actives largely listed as inhibitors; hit rate 5.4% among 310,000; note: potency is the fitted concentration of half-maximal effect; nearly all actives have a fitted effect of over 60% in size
Target sequence (P51450 whole entry, looked up, the tested form may be a part): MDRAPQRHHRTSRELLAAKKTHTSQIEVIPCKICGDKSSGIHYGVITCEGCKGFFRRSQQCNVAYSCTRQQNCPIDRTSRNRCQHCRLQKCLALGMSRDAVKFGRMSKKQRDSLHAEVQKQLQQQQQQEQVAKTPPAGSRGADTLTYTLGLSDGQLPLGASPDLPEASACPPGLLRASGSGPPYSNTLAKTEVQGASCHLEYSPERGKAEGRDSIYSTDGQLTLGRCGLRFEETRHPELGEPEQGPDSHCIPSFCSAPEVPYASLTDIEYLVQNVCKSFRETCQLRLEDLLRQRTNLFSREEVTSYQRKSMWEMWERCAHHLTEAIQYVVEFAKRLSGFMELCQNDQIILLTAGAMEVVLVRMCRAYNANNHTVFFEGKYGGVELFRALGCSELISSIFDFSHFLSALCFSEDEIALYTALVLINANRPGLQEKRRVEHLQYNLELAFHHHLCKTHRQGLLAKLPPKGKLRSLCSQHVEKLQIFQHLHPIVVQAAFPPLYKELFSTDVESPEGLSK
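Drosophila Schneider cells stably carrying a metallothionein-driven Gal4 DBD–ROR gamma fusion and a UAS-Photinus luciferase reporter were exposed to compound for 1 hr, then induced with copper sulfate (700 uM final) for 20 hr at ambient temperature before luminescence reading.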
ELG1 repair inh – ELG1-dependent DNA repair inhibition; HEK293T ELG1-luciferase reporter, luminescence, 16 h; DNA damage induced by 5-fluorouridine; Potency, µM (titrated, usually from 46.1 µM), inactives show at the highest dose activity change, negative = inhibition, usual class: inhibitors; hit rate 2.3% among 330,000; note: potency is the fitted concentration of half-maximal effect; nearly all actives have a fitted effect of over 55% in size
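HEK293T cells expressing luciferase-tagged ELG1 (2,000/well) received 5-Fluorouridine plus compound or DMSO for 16 hr at 37 °C. Luciferase was read by ONE-Glo luminescence after 30 min at room temperature.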
IL1B secr inh – inflammasome signaling inhibition, IL-1 beta readout | THP-1 LPS/ATP IL-1B secretion, AlphaLISA, 16 h; hits give low values | activity change, % at 57.5 µM | hit rate 4.7% among 360,000 | AID 743279; in the data active = activity change below about -50%; inconclusive = mostly about -30% to -49%
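Secreted IL-1B measured by AlphaLISA bead assay after 16 h compound exposure of THP-1 cells; compounds (final up to 57.5 uM) added 1 h before LPS (250 ng/mL) and ATP (1.25 mM) stimulation; lower signal means less secretion.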
Numbers without * were called inactive; ? = inconclusive; . = not tested or not shown; [ ] = another dose, or the depositor's remark. Unless noted, calls come from the whole dose curve; as a rule, active = well fitted curve in the direction sought with a large enough effect; inconclusive = small, poorly fitted or top-dose-only effect, or another doubt; inactive = no such curve, though single readings can be large; an effect the other way counts as inactive or inconclusive. % is set by controls: 0 for no effect and ±100 for the full control effect.

SMILES	Gal4-VP16 FLuc	DT40 TDP1 no CPT	TDP1 cell CPT	RORgamma inh	ELG1 repair inh	IL1B secr inh
COc1cccc(C(O)c2nc(-c3cccc(C(F)(F)F)c3)cs2)c1 (stereo not drawn)	.	0.581µM*	-85.2%	.	.	14.4
C=CCOc1ccc2c(=O)n(C)c3ccccc3c2c1	1.9%	.	.	7.5%	.	.
COC(=O)c1sccc1NC(=S)N1CCN(c2cccc(C)c2C)CC1	24.1%	23.1µM*	18.4µM*	-18.0%	-11.2%	19.3
O=C(Nc1ccccc1)Nc1nc(-c2ccc(F)c(F)c2)cs1	-0.8%	2.91µM*	5.8µM*	-6.5%	2.7%	14.9
O=C(Nc1ccc(Br)cn1)c1cccc(-c2cc3ccccc3oc2=O)c1	-22.9%	?	?	3.4%	?	17.4
CN(C)S(=O)(=O)N1CCC(Oc2ccc(C(=O)N3CCCCCC3)cc2)CC1	.	13µM*	23.1µM*	.	.	6.0
CC(Nc1ccc(-c2nc(-c3ccncc3)no2)cc1[N+](=O)[O-])c1ccccc1 (stereo not drawn)	.	-21.3%	-17.8%	.	.	.
Cc1ccccc1Nc1nc(N)nc(COC(=O)[C@@H](NC(=O)c2ccccc2Cl)C(C)C)n1	.	?	?	.	-9.0%	19.0
CC1(C)Cc2c(sc(NC(=O)c3ccc(C(=O)c4ccccc4)cc3)c2C(N)=O)C(C)(C)N1	12.6µM*	?	?	?	?	-102.2*
CCCCCc1cc(=O)oc2c(C(CCN3CCCC(C)C3)c3ccc(OC)cc3)c(OC)cc(OC)c12 (stereo not drawn)	2.2%	23.1µM*	?	2.7%	-3.3%	-54.0*
O=C(NCCc1cn2ccccc2n1)c1cc(COc2ccc3ncccc3c2)on1	?	5.8µM*	4.11µM*	-83.8%	8.2µM*	-10.6
Cc1cc(Cl)ccc1NC(=O)CCS(=O)(=O)c1ccc2c(c1)CC(C)N2C(=O)C1CC1 (stereo not drawn)	.	?	11.6µM*	.	.	.
COc1ccc(NC(=O)c2c(Cl)n(C)c3ccccc23)cc1	3.0%	8.2µM*	8.2µM*	4.4%	?	18.4
COc1ccc(NC(=S)NC(=O)c2cccnc2)cc1	?	-13.0%	26.8%	11.2µM*	0.7%	25.2
Cc1cccc(N2CC(C(=O)NC3CCCCCC3)CC2=O)c1C (stereo not drawn)	.	?	?	.	?	7.0
COc1ccc(-c2nc3ccccc3s2)cc1NC(C)=O	8.6%[10 µM]	-4.6%	20.8%	19.9%	?	33.9
CCC(=O)NC1=C(Nc2ccc(N)cc2)C(=O)c2ccccc2C1=O	?	8.2µM*	?	12.6µM*	?	-3.1
O=C(Cn1ncc2c([nH]c3ccccc32)c1=O)N1CCOCC1	-11.8%	5.7%	12.0%	6.7%	4.1%	-2.5
COc1ccc(CCNC(=O)c2cc3c(=O)n4cccc(C)c4nc3n(Cc3ccco3)c2=N)cc1OC	1.12µM*	25.9µM*	?	1.58µM*	?	9.8
COCC1CCN(C(=O)c2cc(COc3ccc4ncccc4c3)on2)CC1	6.31µM*	8.2µM*	3.66µM*	?	?	32.7
Cc1ccccc1COC(=O)c1cc([N+](=O)[O-])ccc1N1CCOCC1	-1.9%	?	?	?	-15.9%	15.5
Cc1cccc(OCC(=O)NC2CCCc3ccccc32)c1C (stereo not drawn)	-1.8%	16.4µM*	?	4.8%	-6.6%	25.4
Cc1cccc(Nc2nc(-c3sc(C)nc3C)cs2)c1	?	16.4µM*	?	?	?	-53.8*
O=C(Nc1ccc(Cl)c(S(=O)(=O)N2CCOCC2)c1)[C@@H]1CCCN1C(=O)c1cccs1	.	-7.5%	-3.2%	.	8.7%	10.4
Cc1cccc(C)c1N1C(=O)c2ccccc2NC(=O)C1C(=O)NCCc1ccccc1F (stereo not drawn)	.	?	2.0%	.	.	0.0
SMILES	Gal4-VP16 FLuc	DT40 TDP1 no CPT	TDP1 cell CPT	RORgamma inh	ELG1 repair inh	IL1B secr inh
COc1ccc(C(O)c2nc(-c3cccc(F)c3)cs2)cc1 (stereo not drawn)	.	?	16.4µM*	.	.	-93.3*
O=C(COc1ccccc1Br)c1ccc(O)cc1O	?	-14.8%	-22.9%	10µM*	?	-22.0
O=S1(=O)c2cccc3cccc(c23)N1CCCN1CCN(c2ccc(F)cc2)CC1	3.3%	21.1µM*	?	13.9%	.	.
O=C(CCN1C(=O)C2C3CCC(C3)C2C1=O)Nc1cccc(Cl)c1 (stereo not drawn)	-10.5%	-0.3%	-2.7%	-26.5%	5.2%	1.8
CCCCCC(=O)NC(=S)Nc1ccc(N2CCCCC2)c(Cl)c1	7.08µM*	?	-27.0%	1.58µM*	17.1%	-4.4
Cc1cccc(-n2c(SCc3nc(-c4ccccc4C)no3)nnc2-c2ccccc2)c1	.	?	0.0%	.	.	.
CC(CN1CCc2nnc(CNC(=O)c3cccc(F)c3)n2CC1)c1ccccc1 (stereo not drawn)	.	?	-3.4%[9.04 µM]	.	.	.
CCN(CC)S(=O)(=O)c1cc(NC(=O)NCCCl)ccc1C	2.9%	?	?	8.0%	0.0%	45.6
CCOC(=O)c1cc(-c2ccc(OC)cc2)n(CCC(=O)NC2CCCCC2)c1C	.	16.4µM*	20.6µM*	.	.	.
Cc1cccc(N2CCN(C(=O)c3cnn(-c4ccc(F)cc4F)c3C3CCN(C(=O)OC(C)(C)C)CC3)CC2)c1C	.	20.6µM*	20.6µM*	.	.	.
COc1cc(OC)c(OC)cc1CNC(=O)c1cc(=O)[nH]c2ccccc12	9.4%	-7.7%	16.1%	?	7.0%	3.0
C=CCN=c1sc(C(=O)OC)cc(=O)n1CC=C	-20.6%	-18.7%	14.6µM*	-1.9%	?	-0.5
Nc1cc(C(=O)O)c(N)c2c1C(=O)c1ccccc1C2=O	?	?	16.4µM*	?	?	0.0
C=Cc1c(C)/c2[n-]/c1=C\c1[n-]c(c(CC)c1C)/C=c1\[n-]c3c(c1C)C(=O)C(C(=O)[O-])C=3c1[n-]c(c(C)c1CCC(=O)[O-])\C=2.[Cu].[Na+].[Na+] (stereo not drawn)	-15.1%	.	.	?	.	.
COC(=O)c1ccccc1-c1cc(C)cc2c1OC(CNC(=O)c1cc(C)on1)C2 (stereo not drawn)	.	?	-8.5%[9.04 µM]	.	.	.
CCOc1ccc(C2C=C(c3ccc(F)cc3)Nc3ncnn32)cc1 (stereo not drawn)	?	?	-21.2%	12.6µM*	-7.2%	-13.2
O=C(CN1C(=O)c2ccccc2C1=O)NCC(=O)Nc1ccccc1	.	-8.3%	-10.1%	.	.	23.7
O=P(c1ccccc1)(c1ccccc1)c1ccc(O)cc1	2.8%	1.7%	1.2%	21.8%	-6.1%	-0.9
O=C(NCCCN1CCN(Cc2ccccc2)CC1)c1nnc(Cc2c(F)cccc2Cl)o1	-1.5%	-29.5%	-11.1%	27.6%	-29.1%	2.8
Cc1ccc(Nc2nc(=O)c3cccnc3s2)c(Br)c1	13.3%	-3.8%	0.5%	-2.1%	19.9%	30.4
CCCCNc1c(-c2cccc(-c3cc(C(C)=O)cs3)c2)nc2cc(C)ccn12	.	?	?	.	?	-79.5*

Source: PubChem BioAssay
